# Source: the supplement of paper PMC7724964
# ± gives the standard deviation of the averaged measurements.
# Target: T1, CAPN2 513-700 EF-hand_8 (domain begin residue: 513, domain end residue: 700), P17655
# T1 chain: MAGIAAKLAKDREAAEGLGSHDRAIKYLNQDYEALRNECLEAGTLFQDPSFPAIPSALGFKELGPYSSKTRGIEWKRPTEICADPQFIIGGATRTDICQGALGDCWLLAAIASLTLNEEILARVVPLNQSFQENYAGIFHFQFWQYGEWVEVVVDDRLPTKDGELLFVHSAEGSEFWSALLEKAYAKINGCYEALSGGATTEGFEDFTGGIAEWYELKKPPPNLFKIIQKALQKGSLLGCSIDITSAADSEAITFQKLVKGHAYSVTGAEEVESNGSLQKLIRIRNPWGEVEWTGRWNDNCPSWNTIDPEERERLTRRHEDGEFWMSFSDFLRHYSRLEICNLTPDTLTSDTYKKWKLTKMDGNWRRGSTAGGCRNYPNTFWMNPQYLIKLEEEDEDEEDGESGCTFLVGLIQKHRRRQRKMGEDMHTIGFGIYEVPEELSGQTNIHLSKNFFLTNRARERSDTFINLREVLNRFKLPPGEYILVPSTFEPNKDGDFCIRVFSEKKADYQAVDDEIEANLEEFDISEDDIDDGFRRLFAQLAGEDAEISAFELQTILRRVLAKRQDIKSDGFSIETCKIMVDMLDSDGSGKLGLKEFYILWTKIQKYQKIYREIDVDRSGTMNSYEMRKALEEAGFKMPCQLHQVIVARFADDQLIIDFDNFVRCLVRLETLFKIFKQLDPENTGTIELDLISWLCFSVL
# Test: phage ELISA signal ratio (GST-PRM binding over GST background); higher = stronger binding of peptide-phage to the PRM
# Description: (§1)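 Phage-displayed random hexadecapeptides (Cys-free, flanked by invariant Gly linkers, fused to the M13 P8 major coat protein) were selected over 5 rounds against GST-fused human PRM domains. Individual clones from rounds 4-5 were tested by phage ELISA, and positive clones binding the target but not GST were sequenced. Values are the ELISA signal ratio of target over background (GST); the background signal is given separately.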
row,Binder,phage ELISA signal ratio
1,VTVPPWLMEMIMELMQ,5.99

# Target: T2, ARID4A 568-634 Tudor-knot (domain begin residue: 568, domain end residue: 634), P29374
# T2 chain: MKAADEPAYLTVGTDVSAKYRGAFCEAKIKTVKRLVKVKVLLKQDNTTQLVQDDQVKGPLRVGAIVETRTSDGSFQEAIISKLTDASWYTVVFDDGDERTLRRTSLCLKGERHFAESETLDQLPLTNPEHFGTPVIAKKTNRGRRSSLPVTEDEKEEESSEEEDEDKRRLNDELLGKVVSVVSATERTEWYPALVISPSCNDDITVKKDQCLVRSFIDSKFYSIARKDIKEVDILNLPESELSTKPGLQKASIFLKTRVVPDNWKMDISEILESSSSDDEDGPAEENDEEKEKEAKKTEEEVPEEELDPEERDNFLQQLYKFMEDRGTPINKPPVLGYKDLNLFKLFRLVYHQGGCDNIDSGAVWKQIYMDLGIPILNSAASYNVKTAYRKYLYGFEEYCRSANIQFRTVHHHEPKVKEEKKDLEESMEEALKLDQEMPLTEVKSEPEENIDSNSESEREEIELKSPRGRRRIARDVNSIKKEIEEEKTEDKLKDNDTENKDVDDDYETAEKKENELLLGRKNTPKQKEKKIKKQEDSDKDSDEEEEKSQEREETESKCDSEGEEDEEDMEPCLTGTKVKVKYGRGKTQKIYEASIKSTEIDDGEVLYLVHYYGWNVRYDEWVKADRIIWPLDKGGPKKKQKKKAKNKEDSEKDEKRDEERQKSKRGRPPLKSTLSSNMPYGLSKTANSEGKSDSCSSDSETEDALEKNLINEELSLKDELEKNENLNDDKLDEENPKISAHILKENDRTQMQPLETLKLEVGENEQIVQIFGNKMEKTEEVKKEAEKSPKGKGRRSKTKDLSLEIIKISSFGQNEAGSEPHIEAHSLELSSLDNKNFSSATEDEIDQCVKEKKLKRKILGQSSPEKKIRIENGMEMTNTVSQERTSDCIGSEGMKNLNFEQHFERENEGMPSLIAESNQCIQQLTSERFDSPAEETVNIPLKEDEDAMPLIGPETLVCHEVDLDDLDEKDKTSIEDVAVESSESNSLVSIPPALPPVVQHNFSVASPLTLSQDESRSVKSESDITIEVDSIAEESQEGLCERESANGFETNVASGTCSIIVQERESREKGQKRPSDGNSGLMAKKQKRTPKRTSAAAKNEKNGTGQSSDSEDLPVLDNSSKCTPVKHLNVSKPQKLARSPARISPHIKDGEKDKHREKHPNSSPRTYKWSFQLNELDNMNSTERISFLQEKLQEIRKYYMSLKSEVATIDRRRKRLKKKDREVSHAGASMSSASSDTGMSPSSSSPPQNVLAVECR
# Test: as above
# Description: as §1
row,Binder,phage ELISA signal ratio
1,STDIWDMWREWNEIDM,9.5 ± 0.67
2,MLHDGWLMPGMTHSVN,8.8

# Target: KMT2C 1055-1137 PHD (domain begin residue: 1055, domain end residue: 1137)
# Test: as above
# Description: as §1
row,Binder,phage ELISA signal ratio
1,STDIWDMWREWNEIDM,6.74

# Target: KMT2C 995-1055 PHD (domain begin residue: 995, domain end residue: 1055)
# Test: as above
# Description: as §1
row,Binder,phage ELISA signal ratio
1,STDIWDMWREWNEIDM,5.38

# Target: SETD1A 2-220 RRM_1 (domain begin residue: 2, domain end residue: 220), O15047
# Sequence (O15047 whole entry): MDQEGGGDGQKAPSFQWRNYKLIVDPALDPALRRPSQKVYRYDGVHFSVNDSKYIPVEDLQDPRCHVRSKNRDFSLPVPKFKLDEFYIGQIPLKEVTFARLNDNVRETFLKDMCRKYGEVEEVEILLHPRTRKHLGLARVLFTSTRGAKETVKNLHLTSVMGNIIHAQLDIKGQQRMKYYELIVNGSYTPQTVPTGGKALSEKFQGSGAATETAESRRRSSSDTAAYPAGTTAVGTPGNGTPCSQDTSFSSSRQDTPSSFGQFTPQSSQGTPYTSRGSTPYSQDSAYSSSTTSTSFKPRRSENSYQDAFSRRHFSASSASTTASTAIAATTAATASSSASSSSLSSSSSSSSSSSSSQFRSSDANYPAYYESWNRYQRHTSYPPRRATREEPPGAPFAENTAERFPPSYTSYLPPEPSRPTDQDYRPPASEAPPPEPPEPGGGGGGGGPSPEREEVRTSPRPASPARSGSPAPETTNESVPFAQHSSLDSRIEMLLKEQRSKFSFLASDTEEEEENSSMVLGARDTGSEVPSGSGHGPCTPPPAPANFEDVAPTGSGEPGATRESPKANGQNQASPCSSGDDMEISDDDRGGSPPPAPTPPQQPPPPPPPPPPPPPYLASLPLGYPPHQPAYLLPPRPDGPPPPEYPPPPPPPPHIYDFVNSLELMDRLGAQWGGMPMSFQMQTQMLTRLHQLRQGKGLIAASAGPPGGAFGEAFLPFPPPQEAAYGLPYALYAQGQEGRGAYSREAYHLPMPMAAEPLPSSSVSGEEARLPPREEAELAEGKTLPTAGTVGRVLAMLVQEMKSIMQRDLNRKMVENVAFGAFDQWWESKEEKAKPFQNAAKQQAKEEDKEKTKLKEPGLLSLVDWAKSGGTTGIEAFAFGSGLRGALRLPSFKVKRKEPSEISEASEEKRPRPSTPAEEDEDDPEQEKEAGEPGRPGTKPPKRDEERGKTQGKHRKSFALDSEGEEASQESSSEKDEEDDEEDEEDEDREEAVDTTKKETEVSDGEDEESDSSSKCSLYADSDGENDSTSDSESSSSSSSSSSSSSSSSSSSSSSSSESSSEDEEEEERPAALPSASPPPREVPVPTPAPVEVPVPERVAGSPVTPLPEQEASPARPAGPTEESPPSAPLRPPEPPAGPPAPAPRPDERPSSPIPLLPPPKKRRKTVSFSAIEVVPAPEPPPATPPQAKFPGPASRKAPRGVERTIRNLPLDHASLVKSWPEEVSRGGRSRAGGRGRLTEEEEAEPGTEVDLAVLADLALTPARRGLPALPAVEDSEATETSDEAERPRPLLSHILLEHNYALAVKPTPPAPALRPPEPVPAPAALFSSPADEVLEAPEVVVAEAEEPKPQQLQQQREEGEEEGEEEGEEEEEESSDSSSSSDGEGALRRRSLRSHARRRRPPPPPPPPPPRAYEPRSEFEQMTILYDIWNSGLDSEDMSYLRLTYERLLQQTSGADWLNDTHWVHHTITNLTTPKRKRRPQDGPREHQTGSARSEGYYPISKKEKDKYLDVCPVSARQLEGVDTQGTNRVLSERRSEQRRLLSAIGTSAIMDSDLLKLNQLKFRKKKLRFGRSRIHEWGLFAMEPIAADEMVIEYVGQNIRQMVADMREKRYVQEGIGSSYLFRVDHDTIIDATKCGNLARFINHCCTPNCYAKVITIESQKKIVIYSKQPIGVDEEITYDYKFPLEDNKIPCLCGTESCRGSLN
# Test: as above
# Description: as §1
row,Binder,phage ELISA signal ratio
1,STDIWDMWREWNEIDM,12

# Target: T3, TDRD1 261-449 TUDOR (domain begin residue: 261, domain end residue: 449), Q9BXT4
# T3 chain: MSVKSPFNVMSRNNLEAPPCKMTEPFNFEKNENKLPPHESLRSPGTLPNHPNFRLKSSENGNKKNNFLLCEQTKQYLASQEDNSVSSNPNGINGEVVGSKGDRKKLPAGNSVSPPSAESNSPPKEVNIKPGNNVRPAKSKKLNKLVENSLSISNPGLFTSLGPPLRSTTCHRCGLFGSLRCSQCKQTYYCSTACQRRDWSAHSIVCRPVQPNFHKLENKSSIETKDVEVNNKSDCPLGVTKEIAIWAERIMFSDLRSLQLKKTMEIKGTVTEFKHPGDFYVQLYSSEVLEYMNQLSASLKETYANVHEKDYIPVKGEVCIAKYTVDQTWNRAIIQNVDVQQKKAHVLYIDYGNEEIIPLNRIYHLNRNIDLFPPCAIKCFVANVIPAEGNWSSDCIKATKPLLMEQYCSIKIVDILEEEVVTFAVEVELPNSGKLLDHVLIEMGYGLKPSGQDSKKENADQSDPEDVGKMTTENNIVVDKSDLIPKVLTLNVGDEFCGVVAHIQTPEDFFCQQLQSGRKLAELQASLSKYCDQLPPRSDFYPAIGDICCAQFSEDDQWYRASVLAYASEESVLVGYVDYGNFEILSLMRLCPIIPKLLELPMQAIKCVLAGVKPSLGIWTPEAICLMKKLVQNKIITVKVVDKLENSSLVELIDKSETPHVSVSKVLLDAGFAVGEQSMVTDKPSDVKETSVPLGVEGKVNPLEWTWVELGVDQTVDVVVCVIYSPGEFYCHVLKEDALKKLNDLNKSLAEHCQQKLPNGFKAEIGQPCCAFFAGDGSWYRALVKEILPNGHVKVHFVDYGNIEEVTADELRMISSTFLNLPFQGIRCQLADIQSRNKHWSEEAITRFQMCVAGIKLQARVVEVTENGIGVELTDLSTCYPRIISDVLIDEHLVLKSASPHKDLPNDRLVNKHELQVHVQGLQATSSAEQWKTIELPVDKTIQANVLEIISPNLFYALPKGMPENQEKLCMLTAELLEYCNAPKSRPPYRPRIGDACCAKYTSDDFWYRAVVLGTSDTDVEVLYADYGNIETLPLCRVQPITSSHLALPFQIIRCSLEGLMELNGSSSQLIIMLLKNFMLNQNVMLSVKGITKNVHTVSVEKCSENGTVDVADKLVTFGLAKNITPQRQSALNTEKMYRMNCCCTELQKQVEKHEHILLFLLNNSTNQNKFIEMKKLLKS
# Test: as above
# Description: as §1
row,Binder,phage ELISA signal ratio
1,STDIWDMWREWNEIDM,9.16

# Target: T4, TDRKH 290-430 TUDOR+SNase (domain begin residue: 290, domain end residue: 430), Q9Y2W6
# T4 chain: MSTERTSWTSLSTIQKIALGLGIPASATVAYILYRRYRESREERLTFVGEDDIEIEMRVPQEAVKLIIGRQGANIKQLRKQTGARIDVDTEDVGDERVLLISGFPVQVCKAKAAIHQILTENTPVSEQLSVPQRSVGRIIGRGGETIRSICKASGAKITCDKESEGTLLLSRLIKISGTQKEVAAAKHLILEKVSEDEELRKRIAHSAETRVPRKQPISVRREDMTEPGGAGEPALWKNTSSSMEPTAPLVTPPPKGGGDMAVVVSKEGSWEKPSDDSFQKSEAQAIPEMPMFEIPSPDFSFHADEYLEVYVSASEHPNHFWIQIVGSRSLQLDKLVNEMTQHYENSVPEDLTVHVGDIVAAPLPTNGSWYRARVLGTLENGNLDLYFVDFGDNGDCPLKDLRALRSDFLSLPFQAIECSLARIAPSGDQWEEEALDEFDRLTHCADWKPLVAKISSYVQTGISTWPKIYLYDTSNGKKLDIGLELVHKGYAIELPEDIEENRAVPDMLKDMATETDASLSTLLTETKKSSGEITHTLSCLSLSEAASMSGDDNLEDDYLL
# Test: as above
# Description: as §1
row,Binder,phage ELISA signal ratio
1,STDIWDMWREWNEIDM,6.85

# Target: T5, ZGPAT 120-268 zf-CCCH+TUDOR (domain begin residue: 120, domain end residue: 268), Q8N5A5
# T5 chain: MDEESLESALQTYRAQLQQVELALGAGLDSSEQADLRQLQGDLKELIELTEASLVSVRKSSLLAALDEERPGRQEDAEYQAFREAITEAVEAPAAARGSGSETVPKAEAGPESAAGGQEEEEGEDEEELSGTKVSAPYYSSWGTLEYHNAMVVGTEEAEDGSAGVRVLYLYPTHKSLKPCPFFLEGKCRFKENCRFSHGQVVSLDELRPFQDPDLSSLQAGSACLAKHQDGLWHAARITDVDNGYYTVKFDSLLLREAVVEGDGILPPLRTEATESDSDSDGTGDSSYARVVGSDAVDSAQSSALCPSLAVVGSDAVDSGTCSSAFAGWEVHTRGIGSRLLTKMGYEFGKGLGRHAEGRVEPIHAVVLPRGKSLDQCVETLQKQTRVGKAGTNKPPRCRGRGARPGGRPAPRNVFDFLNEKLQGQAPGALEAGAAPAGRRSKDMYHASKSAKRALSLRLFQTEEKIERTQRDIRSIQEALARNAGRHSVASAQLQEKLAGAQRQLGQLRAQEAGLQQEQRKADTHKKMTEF
# Test: as above
# Description: as §1
row,Binder,phage ELISA signal ratio
1,MLHDGWLMPGMTHSVN,4.63
